Compound activity (PubChem)
An excerpt weighted towards active compounds, which were near 32% of everything screened.
CYP2C19 inhib – blockers of cytochrome P450 2C19 activity – biochemical, luminescence, ADME assay, primary screen; CYP2C19 Supersomes, luciferin-H EGE luminescence, 30 min; hit rate 21% among 96,000; P33261; inhibition, % at 5 µM; AID 778, 2007;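 active = CYP2C19 inhibition above a set limit at 5 µM in the primary screen, cut at about 50% in these data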;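 note: plate controls were negative control wells for no effect and 2.5 mM tranylcypromine positive control for full effect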
CYP2C9 act – human CYP2C9 activators, primary screen, biochemical, luminescence; recombinant CYP2C9, luciferin-H conversion; active compounds read high; factor 1 = untreated enzyme, 0 = blocked; hit rate 1.4% among 96,000; activation factor at 5 µM; Cytochrome P450 2C9 (Homo sapiens), P11712;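 active = activation factor of 2 or more for CYP2C9 at a 5 µM dose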;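 note: 0 = sulfaphenazole-blocked wells and 1 = vehicle-only wells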
Target sequence (P11712 whole entry, looked up): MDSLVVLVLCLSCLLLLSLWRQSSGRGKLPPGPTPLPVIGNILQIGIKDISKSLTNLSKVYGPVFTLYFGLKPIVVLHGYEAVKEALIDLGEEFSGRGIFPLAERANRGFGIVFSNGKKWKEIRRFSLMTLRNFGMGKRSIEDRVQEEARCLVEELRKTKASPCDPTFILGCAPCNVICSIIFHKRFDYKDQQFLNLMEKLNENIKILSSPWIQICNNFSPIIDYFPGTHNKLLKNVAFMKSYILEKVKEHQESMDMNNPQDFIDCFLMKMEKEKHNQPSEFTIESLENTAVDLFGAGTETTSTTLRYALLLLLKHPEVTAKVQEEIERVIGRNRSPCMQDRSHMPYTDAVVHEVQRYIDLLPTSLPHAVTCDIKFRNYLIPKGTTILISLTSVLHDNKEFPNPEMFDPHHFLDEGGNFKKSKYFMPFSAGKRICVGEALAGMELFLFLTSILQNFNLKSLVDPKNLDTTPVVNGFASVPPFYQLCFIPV
CYP2C19 act – human CYP2C19 activators, primary screen, biochemical, luminescence. Cytochrome P450 2C19 (Homo sapiens), P33261. recombinant CYP2C19, luciferin-H EGE luminescence; active compounds read high; 0 = fully inhibited enzyme, 1 = untreated enzyme. activation factor at 5 µM. 96,000 tested, under 10 active. AID 1025, 2008;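 active = activation factor of at least 2 at 5 µM in the primary screen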;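 note: 0 = wells with 2.5 mM tranylcypromine and 1 = vehicle-only wells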
PostGolgi ctrl – growth inhibition of yeast control strain, primary screen, counter-screen for post-Golgi transport modulator project. efflux-deficient yeast background strain, growth absorbance A615, 16 h. inhibition, % at 10 µM. hit rate 5% among 98,000. AID 738, 2007
CYP2C9 inhib – blockers of cytochrome P450 2C9 activity – biochemical, luminescence, ADME assay, primary screen; P11712; CYP2C9 Supersomes, luciferin-H conversion; inhibition, % at 5 µM; hit rate 20% among 96,000; AID 777, 2007;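 active = blocking of liver enzyme CYP2C9 beyond about 50% at 5 µM, limit read from the data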
PostGolgi yeast – phenotypic screen on post-Golgi transport, primary screen | post-Golgi transport phenotypic cell assay | inhibition, % at 10 µM | hit rate 0.9% among 98,000;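 note: yeast cells grown in 1536-well plates; yeast grown about 18 h at 30C before absorbance read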
The depositor's hits bear a star; / = not tested or not shown. Cut-off read from the data, not from the text of the source, unless noted: active = inhibition above about 30%; inactive = the rest.

SMILES	CYP2C19 inhib	CYP2C9 act	CYP2C19 act	PostGolgi ctrl	CYP2C9 inhib	PostGolgi yeast
COc1ccc(CCN2C(=O)CC(NCc3ccc4c(c3)OCO4)C2=O)cc1OC (stereo unspecified)	33	0.8	0.7	7	20	-1
Cc1noc(C)c1CSCC(=O)N1CCN(c2ccc(F)cc2)CC1	63*	0.5	0.4	11	46	-4
CCC(C)c1c(O)nc(SCC(=O)c2ccccc2)[nH]c1=O (stereo unspecified)	13	0.5	0.9	10	54*	0
CCc1ccc2[nH]c(=O)c(CN(Cc3ccccc3)Cc3nnnn3Cc3ccco3)cc2c1	12	0.9	0.9	13	5	5
COc1ccc(C(CC(=O)O)NC(=O)c2ccco2)cc1 (stereo unspecified)	10	1	0.9	14	-2	-2
Cc1ccccc1-n1c(C)nnc1SCc1nc2ccccc2s1	76*	0.8	0.2	0	22	0
N#Cc1c(C(F)(F)F)cc(-c2ccccc2)nc1SCC(=O)Nc1sc2c(c1C#N)CCC2	22	0.3	0.8	-1	71*	-8
CC(C)=C1C2C=CC1C(C(=O)Nc1cccc(C)c1)C2C(=O)O (stereo unspecified)	-10	1.2	1.1	1	-22	-2
O=C(NCC(=O)N(CCc1ccccc1)C(C(=O)NC1CCCCC1)c1ccncc1)c1ccco1 (stereo unspecified)	82*	0.1	0.2	-5	92*	-6
CCCCSc1nnc2c(n1)OC(C(=O)c1ccccc1)Nc1ccccc1-2 (stereo unspecified)	49	0.1	0.5	21	87*	8
COCCn1ccc(O)c(Cc2ccccc2)c1=O	11	1	0.9	7	-4	7
COc1ccc(NC(=O)c2ccc(S(=O)(=O)N3CCOCC3)cc2)c(OC)c1	-3	2.6*	1	8	-158	0
O=c1oc2ccc3ccccc3c2cc1-c1nnc(-c2ccccc2)o1	36	1	0.6	10	3	-7
Cc1cccc(/C=C2/SC(=O)N(Cc3ccccc3Cl)C2=O)n1	-19	1.6	1.2	39*	-56	-2
CCc1ccc(NC(=O)CSc2nnc(Cc3cccn3C)n2-c2ccc(F)cc2)cc1	22	0.2	0.8	9	76*	-5
CCOC(=O)c1cc2c(=O)n3ccccc3nc2n(Cc2ccccc2Cl)c1=N	22	0.4	0.8	/	57*	/
COC(=O)COc1ccc(Oc2cc(C)nc(SC)n2)nn1	-1	1	1	15	-4	2
CS(=O)(=O)N(CC(=O)NCCC1=CCCCC1)c1ccc2c(c1)OCO2	62*	0.4	0.4	3	57*	-5
CCOC(=O)c1sc(=S)n(-c2ccc(F)c(F)c2)c1N	18	1	0.8	7	4	-2
COc1ccc(N2C(=O)C3CCCN3C2c2ccc(Cl)cc2)cc1 (stereo unspecified)	7	0.8	0.9	5	16	11
CCOc1ccc(C(C)=O)cc1CC(C(N)=O)C(N)=O	3	0.9	1	2	9	3
CCCCCC/C(=N/O)c1ccccn1	20	0.7	0.8	40*	28	4
Cc1cc(C)cc(C(=O)N2CC(=O)Nc3ccccc32)c1	53*	0.6	0.5	-5	36	-3
COc1ccccc1OCC(=O)Nc1oc(-c2ccccc2)c(-c2ccccc2)c1C#N	34	0.1	0.7	20	85*	-3
O=S(=O)(c1ccc(Cl)s1)N1CCCc2cccc(O)c21	72*	0.9	0.3	19	15	-1
SMILES	CYP2C19 inhib	CYP2C9 act	CYP2C19 act	PostGolgi ctrl	CYP2C9 inhib	PostGolgi yeast
CCCC1=C(C(=O)OCC)C(c2cccs2)C(C#N)=C(N)O1 (stereo unspecified)	79*	0.3	0.2	12	67*	2
O=C(NC1CCCCCC1)C1CCCN1S(=O)(=O)c1cccc2cccnc12 (stereo unspecified)	75*	1.1	0.2	12	-5	-5
COc1ccc(-n2nnnc2SC(C)C(N)=O)cc1 (stereo unspecified)	38	0.9	0.6	11	14	-1
O=C(CCSc1nnc2scc(-c3ccccc3)n12)NCc1ccc2c(c1)OCO2	38	0.5	0.6	-2	46	8
CC(c1nnc(SCC(=O)c2c(N)n(C)c(=O)n(C)c2=O)n1-c1ccc(Cl)cc1)N(C)C (stereo unspecified)	-3	1	1	37*	1	14
O=C1CC(C(=O)Nc2cccc3ccccc23)C2(CCCC2)O1 (stereo unspecified)	16	1	0.8	1	1	-2
COc1cccc(NC(=O)N2CCOCC2)c1	0	1	1	24	-1	2
Cc1ccc(NC2=C(N3CCCCC3)C(=O)c3ccccc3C2=O)cc1	43	0.7	0.6	26	28	11
Cc1ccnc2nc(C(=O)OCC(=O)Nc3ccc4c(c3)OC(F)(F)O4)nn12	-8	1	1.1	2	-2	-5
CC1(C)Cc2c(C#N)c(NCCc3ccccc3)nc(-c3ccco3)c2CO1	12	0.3	0.9	16	70*	6
CCC(=O)Nc1cc(C)c(NC(=O)c2ccco2)cn1	5	1.1	1	2	-8	10
O=C(Nc1ccc2oc(=O)ccc2c1)c1cccnc1Cl	/	/	/	2	/	32*
COc1ccccc1C(=O)Nc1nc2ccc(S(C)(=O)=O)cc2s1	/	/	/	12	/	1
Cc1ccc2nsnc2c1S(=O)(=O)NCc1cccnc1	29	0.8	0.7	-8	20	1
CCOc1cc(/C=C2\C(=O)N(Cc3ccc(C)cc3)C(C)=C2C(=O)OC)ccc1O	40	0.2	0.6	17	83*	2
CCN(CC)CCNc1nc(-c2ccco2)c2c(c1C#N)CC(C)(C)OC2	13	0.9	0.9	1	14	13
CCCc1cc(=O)oc2cc3oc(C)c(C)c3cc12	72*	0.6	0.3	-4	36	21
CCOC(=O)Cn1c(=O)c(-c2ccccc2NC)nc2ccccc21	10	1.2	0.9	6	-16	2
O=C(Cn1cc(C(=O)c2cccs2)c2ccccc21)NCc1ccc2c(c1)OCO2	64*	0.3	0.4	22	73*	7
CCn1c(SCc2nc3ccccc3[nH]2)nnc1-c1ccccc1OC	100*	0.3	0	7	70*	5
O=C(N/C=N/OCc1ccc(Cl)cc1Cl)NOCc1c(Cl)cccc1Cl	-15	1.1	1.1	7	-12	5
O=C(Nc1ccccc1C(=O)N1CCOCC1)C1CC(=O)N(C2CCCC2)C1 (stereo unspecified)	-16	1.1	1.2	9	-14	-8
CCCC(=O)NC(NC(=S)Nc1c(C)n(C)n(-c2ccccc2)c1=O)C(Cl)(Cl)Cl (stereo unspecified)	6	0.6	0.9	1	36	-7
Cn1c(-c2ccc[nH]c2=O)nc2cc(Cl)ccc21	/	/	/	0	/	2
